Compound activity (PubChem BioAssay)
D1 agonist – agonists of human D1 dopamine receptor. HEK293 T-REx D1 cells, calcium flux, agonist mode. 360,000 compounds, 1% hits. P21728. activation, % at 2 µM. AID 504660; in the data active means activation above about 30%; further: 0% is about no effect
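Agonism was scored from calcium flux recorded over 180 s (1 read/s) after pintool compound addition, following a 10-cycle baseline. Cells were inducible force-coupled HEK293 TREx D1, plated overnight at 30 C and loaded with no-wash calcium dye.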
D1 potentiator – potentiators of human D1 dopamine receptor; P21728; HEK293 TREx D1 cells, calcium flux, dopamine EC20 potentiation; potentiation, % at 10 µM; 360,000 compounds, 0.036% hits; AID 504651; in the data active means potentiation above about 30%; further: 0% is about no effect
DRD3 agonist – agonists of human D3 dopamine receptor | max activation, % | D3R DiscoveRx beta-arrestin cells, luminescence, 90 min | 410,000 compounds, 0.58% hits; in the data active means max activation above about 30%; further: 0% is about no effect
Target sequence (P35462 whole entry, looked up): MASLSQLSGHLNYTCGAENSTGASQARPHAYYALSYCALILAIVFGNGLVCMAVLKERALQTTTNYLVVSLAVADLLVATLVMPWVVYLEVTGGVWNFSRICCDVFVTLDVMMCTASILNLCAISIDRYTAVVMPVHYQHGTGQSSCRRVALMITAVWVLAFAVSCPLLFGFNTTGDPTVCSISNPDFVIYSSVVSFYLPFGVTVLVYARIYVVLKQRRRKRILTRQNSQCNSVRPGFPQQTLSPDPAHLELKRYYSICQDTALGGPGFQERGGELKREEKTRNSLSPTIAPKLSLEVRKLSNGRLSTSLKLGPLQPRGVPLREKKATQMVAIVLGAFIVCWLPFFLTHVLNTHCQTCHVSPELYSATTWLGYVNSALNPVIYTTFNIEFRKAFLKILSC
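Cells at 1500/well, incubated overnight, then treated with pinned compounds (dopamine as control) for 90 min at 37 degrees C. DiscoveRx reagent added for 30 - 60 minutes at room temperature; luminescence read.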
D1 antag – human D1 dopamine receptor antagonism. P21728. HEK293 TREx D1 cells, calcium flux, dopamine EC80; hits give low values. activity change, negative = inhibition, % at 10 µM. 360,000 compounds, 3.2% hits. AID 504652; in the data active means activity change below about -30%; further: on the % scale 0 is the no-effect control and ±100 the full control effect
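Tetracycline-induced HEK293 Trex D1 cells, force-coupled to calcium, dye-loaded; compounds added and read 180 s, then EC80 dopamine added and calcium flux tracked kinetically another 180 s.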
DRD3 antagonist – D3 dopamine receptor (human) antagonism | 360,000 compounds, 2.5% hits | max response, negative = inhibition, % | AID 652054 | D3R cells, DiscoveRx beta-arrestin luminescence, antagonist mode; hits give low values; in the data active means max response below about -50%; inconclusive means no clear call, values can overlap the other calls; further: on the % scale 0 is the no-effect control and ±100 the full control effect
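Cells expressing the human receptor were seeded at 1500 cells/well, incubated overnight at 37 degrees C in 5% CO2, then exposed to library compounds with dopamine controls for 90 minutes at 37 degrees C before luminescent detection.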
Active calls of the source: *; ? = inconclusive; · = no result shown; ! = not confirmed by another sample. Rows were chosen to be rich in hits. Some 6% of all compounds tested hit in one or more screens of this group.

SMILES | D1 agonist | D1 potentiator | DRD3 agonist | D1 antag | DRD3 antagonist
NC(N)=NCCCCN=C(N)N | · | · | 8 | · | ·
O=C(Nc1nnc(SCc2ccc(F)cc2)s1)c1ccccn1 | 2 | -4 | -26 | -2 | -66*
OC(CNCc1ccc(Cl)cc1)(c1ccccc1)c1ccc(F)cc1 (centres undefined) | 14 | -3 | -11 | 5 | -11
NC1=NC(=Nc2ccccc2)c2ccccc21 | 0 | -8 | 2 | 4 | ?
O=C(NC1CC1)c1cc(-c2ccc(Br)cc2)nc2ccccc12 | 6 | · | 0 | 43 | 33
Cc1ccc(CN2CCN(/N=C/c3cccs3)CC2)cc1 | 2 | -6 | -8 | -16 | -59*
O=C(NCc1ccccn1)c1cc(-c2ccncc2)nc2ccccc12 | 1 | 3 | -9 | 1 | 2
CCOC(=O)c1ccccc1NC(=O)c1cc2ccc3cccnc3c2[nH]1 | 5 | -1 | -6 | -5 | ·
Cc1cccc(N(CC(=O)NCCSCc2ccccc2)S(=O)(=O)c2ccccc2)c1C | 30* | 0 | 1 | 0 | ·
CN(C)c1ccc(Nc2cc(Cl)ncn2)cc1 | 0 | -12 | 14 | -4 | 6
Cc1cc(=O)oc2cc(NS(=O)(=O)c3ccccc3)ccc12 | 1 | 2 | 10 | -95* | 12
OC(c1ccccc1)(c1nc(/C=C/c2ccc(C(F)(F)F)cc2)cs1)C(F)(F)F (centres undefined) | · | · | -10 | · | -7
Cc1cccc(C)c1OCC(=O)NC1CC1 | -2 | -4 | -5 | -47* | -3
COc1cc(/C=N/NC(=O)c2sc3ccccc3c2Cl)ccc1OC(=O)c1ccc([N+](=O)[O-])cc1 | 1 | -5 | 2 | -38* | 5
O=C(COc1ccccc1-c1nc(-c2ccccc2)no1)Nc1cccc([N+](=O)[O-])c1 | -1 | -2 | 15 | -11 | ·
O=C(c1[nH]c(C(F)(F)F)nc1-c1ccccc1)N1CCN(C(=O)C2CCCO2)CC1 (centres undefined) | · | · | 11 | · | 13
NC(=S)N/N=C\c1ccccc1OCc1ccccc1 | 1 | -4 | -5 | -13 | -54*
N#Cc1ccc(C(=O)Nc2ccc3c(c2)N(C2CCCC2)C(=O)c2ccccc2S3)cc1 | 7 | -2 | -8 | 3 | ·
Cc1cccc2sc(N3CCN(C(=O)CS(=O)(=O)c4ccc(F)cc4)CC3)nc12 | 6 | 3 | -8 | · | ·
CCOC(=O)C1CCN(Cc2cc(=O)oc3cc(C)c(Cl)cc23)CC1 | 3 | 0 | 36* | -1 | 11
COc1ccc(-c2csc(NS(=O)(=O)c3ccc([N+](=O)[O-])cc3)n2)cc1 | -1 | -11 | -17 | -31* | -12
Cc1cccc(C(=O)NC(NCc2ccco2)C(Cl)(Cl)Cl)c1 (centres undefined) | 4 | -8 | 1 | -1 | 0
O=C(NC1CCCC1)C(c1ccsc1)N(C(=O)Cc1cccs1)c1cccc(F)c1 (centres undefined) | 5 | -9 | -5 | -32* | -3
Cc1cc(C)n2nc(-c3ccc(F)cc3)cc2n1 | · | · | 4 | · | -15
Cc1cc(C)c(C(=O)Nc2ccc(S(=O)(=O)Nc3onc(C)c3C)cc2)c(C)c1 | -2 | -5 | -1 | -82* | 22
SMILES | D1 agonist | D1 potentiator | DRD3 agonist | D1 antag | DRD3 antagonist
CC(=O)Nc1ccc(OCc2cn(CC(=O)c3ccc(O)cc3)nn2)cc1 | · | · | -21 | · | -114*
N#CC1CC(c2ccc([N+](=O)[O-])cc2)=NN1c1ccc([N+](=O)[O-])cc1 (centres undefined) | 34* | -4 | 0 | 19 | -17
COc1ccccc1NS(=O)(=O)c1ccc2c(c1)NC(=O)C(C)S2 (centres undefined) | 32* | -4 | 1 | 1 | -1
COc1cccc(CNC(=O)c2ccc(Cl)c(NC3=NC4CS(=O)(=O)CC4S3)c2)c1 (centres undefined) | 1 | 3 | -2 | -90* | -3
CCOC(=O)C1=C(Cc2ccc(C)cc2)C(=O)c2ccccc2C1=O | 11 | -3 | · | 6 | ·
COc1ccc(C(=O)C(CCC(CNC(C)(C)C)C(=O)c2ccc(OC)cc2)CNC(C)(C)C)cc1 (centres undefined) | 16 | -11 | -17 | -37* | -55*
N#C/C(=C(O)\C=C\c1ccccc1)c1nc2ccccc2[nH]1 | 3 | -16 | -5 | -31* | -24
CC(=O)c1ccc(Nc2cc(C)nc3c(C)cccc23)cc1 | 10 | -3 | -1 | -31* | -7
CN(C)CCOCCSc1ccc(Cl)cc1 | 10 | 4 | -28 | -25 | -86*
COc1cccc(OC)c1OCC(O)CN1CCN(c2ccc(F)cc2)CC1 (centres undefined) | 2 | -4 | -15 | 3 | -77*
COc1cc2c(cc1OC)CN(C(=S)Nc1ccc(Cl)cc1)CC2 | 7 | -6 | 7 | -35* | 18
CCCN(CCC)S(=O)(=O)c1ccc(C)cc1 | 2 | -2 | 8 | -11 | 14
Cc1cn([C@H]2C[C@H](O)[C@@H](CNCc3ccccc3)O2)c(=O)[nH]c1=O | · | · | 4 | · | -4
CC(C)C[C@H]1CN=C(Nc2ccccc2)N1CCCC1CCCC1 | 41* | -6 | -20 | 20 | -51*
CCn1c(N2CCN(C(=S)NCC(C)C)CC2)nc2ccccc21 | 5 | -3 | -7 | -3 | -14
CCCCN(CC)CCNC(=O)c1cc2c(-c3ccc(Cl)cc3)nn(C)c2s1 | 66*! | -1 | -13 | 6 | -62*
Cc1ccc(CN2C(=O)C(Cc3ccccc3)Nc3ncnc(N4CCCCC4)c32)cc1 (centres undefined) | 2 | -5 | -22 | -7 | -84*!
Cc1ccc(NC(=O)c2nc(S(=O)(=O)Cc3ccc(F)cc3)ncc2Cl)cc1C | 4 | -3 | -23 | -37* | ·
CN(C)CCNC(=O)C(=O)NCC(c1cccnc1)N1CCN(c2ccccc2)CC1 (centres undefined) | 5 | -4 | 5 | -33* | ·
COc1ccccc1N1CCN(C(=O)c2cc(C)oc2C)CC1 | 3 | 7 | -5 | -5 | 1
COc1ccc(NC(=O)Cn2c(=O)cnc3ccccc32)cc1S(=O)(=O)N1CCCCC1 | -2 | -4 | 1 | -48* | 2
CC(=O)NC(c1cccc(F)c1)c1nc(-c2cccc(C(F)(F)F)c2)cs1 (centres undefined) | · | · | 6 | · | -6
Fc1ccccc1Cn1c2[n+](c3ccc(C(F)(F)F)cc31)CCCCC2 | 0 | -2 | 5 | -1 | -3
Cn1c(=O)cc2c3c(c(N4CCCCC4)ccc31)C(=O)c1ccccc1-2 | 2 | 3 | 7 | 3 | 8
CC(C)COc1ccc(C(=O)Nc2cc(S(=O)(=O)N3CCOCC3)ccc2N2CCCC2)cc1 | 4 | · | 3 | 2 | 7
